Hit rate of the full screen: of about 360,000 compounds, about 1,800 (0.5%) were called active. This excerpt belongs to a sample that is enriched for actives. A number with no mark means an inactive call.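 The calls were made as follows: active = interference check ratio from 0.5 to 1.5 plus GFP to RFP signal ratio inhibition reaching or exceeding a fixed threshold (cut at about 30% in these data, passing the limit was not always enough); inactive = the rest.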
Experiment: suppressors of acrylamide-induced Pgst-4::GFP reporter in worms, primary screen, SKN-1 inhibitor project, whole organism, uHTS, GFP/RFP fluorescence ratio, strain VP596 (AID 624304)
Conditions: C. elegans VP596 Pgst-4::GFP/RFP ratio, 24 h, at 21.8 µM, active compounds read high
Compound O=C(Nc1nn(Cc2ccccc2F)cc1Br)c1cccs1 has an inhibition of 6.46%. For CN1c2ccc(C=O)c3c(C=O)ccc(c23)N(C)C1(C)C, the inhibition was 39.8% (active). With COC(=O)[C@]1(Cc2ccccc2)N[C@H](CN(C)S(=O)(=O)c2ccc(OC(F)(F)F)cc2)[C@@H]2C(=O)N(C)C(=O)[C@@H]21 the inhibition was 3.7%. Cn1c(SCC(=O)OC2CCCCC2)nnc1-c1ccc(S(=O)(=O)N2CCCC2)cc1 gave an inhibition of -4.66%. For CCC(C)(C)c1ccc(OCC(=O)N(C)C)c(C(C)(C)CC)c1, the inhibition was 2.98%. Work on CC1CN(S(=O)(=O)c2ccc(C(=O)NN3CCN(C)CC3)cc2)CC(C)O1 (stereo not drawn) yielded an inhibition of -5.41%. For COc1ccc(-c2nc(CS(=O)CC(=O)NCc3ccccn3)c(C)o2)cc1 (stereo not drawn), the inhibition was 37.6% (active). With CCn1c(=O)n(CC)c2cc(N3CCCC3)c(NC(=O)c3ccccc3Br)cc21 the inhibition was -26.6%. In the case of Cc1cc(NC(=O)CSc2ncc(C(F)(F)F)cc2Cl)no1, the inhibition is reported as -6.53%. With O=C(NCCCn1ccnc1)C(=O)NCC1OCCN1S(=O)(=O)c1cc(F)ccc1F (stereo not drawn) the inhibition was -7.89%. For COc1ccc(N2CCN(C(=O)CCNC(=O)c3ccc(Br)cc3)CC2)cc1, the inhibition was 4.57%. For Cn1c(-c2ccco2)nc2cc3ccccc3cc21, the inhibition was 41.7% (active). For COc1ccc2nc(-c3ccccn3)ccc2c1, the inhibition was 18.4%. With C=CCNC(=S)N1CCN(CCN=Cc2c(C)[nH]n(-c3ccc([N+](=O)[O-])cc3)c2=O)CC1 the inhibition was -5.99%. In the case of Brc1ccc(-c2nnc(-c3ccccc3)o2)o1, the inhibition is reported as 47.1% (active). For Cc1cc(C)c2cc(C#N)c(N3CCNCC3)nc2c1, the inhibition was 5.2%. In the case of c1ccc(Nc2nc(-c3ccncc3)cs2)nc1, the inhibition is reported as 38.3% (active). With Cc1cccc(CN2CCN(Cc3cnn(-c4ccccc4F)c3)CC2CCO)n1 (stereo not drawn) the inhibition was -14.6%. C[C@H](OC(=O)n1ccnc1)[C@@H]1O[C@@]2(C)CCC[C@@H]1O2 showed an inhibition of 13.4%. In the case of CCOC(=O)c1cccc(NC(=O)C2CCN(c3ncnc4c3nc3n4CCCCC3)CC2)c1, the inhibition is reported as -10.7%. COc1ccc(CCC(=O)OCC(=O)Nc2ccc(C)c(S(=O)(=O)N(C)C)c2)cc1 gave an inhibition of -9.73%. Compound COCCNC(=O)CCCN1C(=O)c2ccccc2Sc2ncccc21 has an inhibition of 4.78%. Compound O=C(COC(=O)/C=C/c1cccs1)NC1CCCCC1 has an inhibition of 4.24%. Work on COC(=O)c1ccc2nc(-c3cccc(Br)c3)c(Cc3ccccc3C(F)(F)F)n2c1 yielded an inhibition of -9.35%. With C=CCn1c(CC(=O)Nc2cccc(OC)c2)nnc1SCC(=O)NC1CCCCC1 the inhibition was 37.9% (active). In the case of OCC(CO)(CO)NCc1ccc(-c2ccccc2)cc1, the inhibition is reported as 5.37%. For CCc1c(SCCC(=O)O)nc2ccccc2c1C, the inhibition was -7.29%. Work on Cc1ccc(-n2ncc3c(=O)n(-c4ccc(C)c(C)c4)c(-c4ccco4)nc32)cc1 yielded an inhibition of 18.1%. CCCc1ccc(S(=O)(=O)N2CCN(C(=O)c3cc(C)on3)CC2)cc1 showed an inhibition of 12.9%. In the case of Clc1ccc(Nc2nc(-c3cccs3)cs2)nc1, the inhibition is reported as 84.2% (active). CN(Cc1ccccc1)C(=O)COC(=O)c1ccccc1Nc1ccccc1 gave an inhibition of -4.32%. Compound O=C(NC1CCCC1)C1CC(=O)N(c2ccc(F)cc2)C1 (stereo not drawn) has an inhibition of 0.701%. With COc1ncnc2c1N=C1CC(C)(C)CC(N)=C1S2 the inhibition was 46.6% (active). Work on CC1=NN(C(=O)CCc2ccccc2O)C(O)(C(F)(F)F)C1 (stereo not drawn) yielded an inhibition of 0.219%. Compound CCOC(=O)c1ccc(NC(=O)c2nc[nH]c2C(=O)N[C@@H](CCCCNC(=O)OC(C)(C)C)C(=O)OC(C)(C)C)cc1 has an inhibition of -1.6%. In the case of O=C(C1CCCO1)N1CCN(C(=O)C23CC4CC(CC(C4)C2)C3)CC1 (stereo not drawn), the inhibition is reported as 24.4%. Compound CCCN(CCC)c1ccc(C(O)c2nnc(-c3ccccc3)o2)cc1 (stereo not drawn) has an inhibition of 5.96%. CCc1ccc2c(c1)C1(NN=C(c3ccccc3)S1)C(=O)N2 (stereo not drawn) gave an inhibition of 4.61%. In the case of CCCCS(=O)c1snnc1C (stereo not drawn), the inhibition is reported as 0.19%. Work on Cc1cc(C(C)(C)C)oc1C(=O)N(CC(=O)NC1CCCC1)Cc1ccc(Cl)cc1 yielded an inhibition of 6.57%. CCN(CC)S(=O)(=O)c1ccc(N(C)Cc2ccc(C(F)(F)F)cc2)nc1 gave an inhibition of 3.82%. Compound CCCC(NCC(=O)Nc1ccccc1C(=O)NC1CC1)c1ccccc1 (stereo not drawn) has an inhibition of 11.1%. O=C(Oc1ccc(-c2nc(-c3ccccn3)no2)cc1)c1ccccc1 gave an inhibition of 26.9%. In the case of COc1ccccc1Cn1c(C)nnc1-c1cnn(C)c1N, the inhibition is reported as 10.4%. In the case of CCCCN1C[C@H](c2ccc(Br)cc2)[C@@H](CC(=O)Nc2ccc(Br)cc2)C1=O, the inhibition is reported as 46.8% (active). With CCC(C)NC(=O)c1cc(Cl)ccc1OC (stereo not drawn) the inhibition was 3.09%. For CCOC(=O)/C=C/CN(C(=O)OC(C)(C)C)S(=O)(=O)N1CC=CC1, the inhibition was 35.2% (active). Cc1cc(Br)cn2c(Cc3ccccc3C(F)(F)F)c(-c3ccc(Cl)cc3)nc12 gave an inhibition of 12.9%. Compound C[C@H]1NS(=O)(=O)c2cc(Cl)ccc2O[C@@H]1c1ccccc1 has an inhibition of 12.8%. For COc1ccccc1OCC(=O)OCn1c(SC)nnc(C)c1=O, the inhibition was 5.86%. Fc1ccc(-c2csc(-c3ccc(C4SCCS4)cc3)n2)cc1F showed an inhibition of -2.79%. With CN1CN(C)c2ccc([N+](=O)[O-])c3cccc1c23 the inhibition was 38.8% (active). C[C@H]1CN(c2ccc(Br)cc2)C(=O)[C@@H]1CC(=O)Nc1ccc(Br)cc1 showed an inhibition of -1.36%. Compound CSc1nnc(CNC(=O)c2ccccc2)n1-c1ccc(F)cc1 has an inhibition of -6.87%. For CC(=O)Nc1ccc(NC(=O)CCN2C(=O)C3CC=CCC3C2=O)cc1 (stereo not drawn), the inhibition was -12.5%. Cc1cc2c(=O)n(CC(=O)NCC(=O)Nc3ccc(C(C)C)cc3)cnc2s1 gave an inhibition of -0.0427%. For O=[N+]([O-])c1ccc(N/N=C/c2ccccc2)cc1, the inhibition was 41.2% (active). Cc1cccc(C(=O)N[C@H](C(=O)NCc2cccs2)C(C)C)c1 gave an inhibition of 1.58%. With CCOc1ccc(-c2nnc(-c3ccco3)o2)cc1 the inhibition was 58.1% (active). With Cn1c(SCC(=O)N2CCOCC2)nnc1-c1ccc2ncccc2c1 the inhibition was 3.82%. Compound COc1ccc(N2CCN(C(=O)C3CCN(S(=O)(=O)c4ccc(C)cc4)CC3)CC2)cc1 has an inhibition of 5.77%. In the case of C=C(C)Cn1c(N2CCN(CC)CC2)nc2c1c(=O)[nH]c(=O)n2C, the inhibition is reported as 16.3%. Cc1c(C(=O)NCC(c2ccco2)N2CCCC2)oc2ccc(Cl)cc12 (stereo not drawn) showed an inhibition of 3.49%. For Cc1nc2nc(C)c(CCC(=O)N3CCN(c4ccccc4)CC3)c(C)n2n1, the inhibition was 35.7% (active). With COc1ccc(-c2csc(Nc3ccccn3)n2)cc1 the inhibition was 40% (active). With C#Cc1ccc(NC(=O)C2(C)CCN2C(=O)Cc2ccc(-c3ccccc3)cc2)cc1 (stereo not drawn) the inhibition was 8.15%. CCCCN1CC(C)(C)[C@H](CC(=O)Nc2ccc(Br)cc2)C1=O gave an inhibition of 13%. Compound CN(C(=O)c1ccccc1)c1nccnc1C#N has an inhibition of -2.1%. In the case of COCCn1cnc2c1c(=O)n(Cc1ccc(Br)cc1)c(=O)n2Cc1ccccc1, the inhibition is reported as 21.1%. Compound O=Cc1c(NCCCN2CCCC2=O)c2ccccc2[nH]c1=O has an inhibition of 19.6%. COc1ccc(C(=O)NC(C)Cn2nc(C)cc2C)cc1OC1CCN(C(C)=O)CC1 (stereo not drawn) gave an inhibition of 8.35%. Compound COCCn1c(SCc2nc3cc(OC)c(OC)cc3c(=O)[nH]2)nnc1-c1ccncc1 has an inhibition of 13.8%. Compound CC1CCN(c2ccc([N+](=O)[O-])c(SCCO)c2)CC1 has an inhibition of 13.8%. Compound Cc1ccoc1C(=O)Nc1cccc(Oc2ccccc2)c1 has an inhibition of -23.9%. Work on CSc1ccc(CNC(=O)c2ccc(NC(=O)C3=CSCCO3)cc2)cc1 yielded an inhibition of 22.9%. Work on COc1ccc(-n2nc(C(=O)Nc3cc(OC)c(OC)c(OC)c3)c3ccccc3c2=O)c(OC)c1 yielded an inhibition of 6.93%. Fc1ccc(-c2ccc(CNCc3ccccn3)o2)cc1Cl showed an inhibition of -1.67%. Compound CCOc1cc2[nH]c(=S)n(CCN3CCCCC3C)c(=O)c2cc1OCC (stereo not drawn) has an inhibition of -6.45%. Work on COc1ccc2nc(N3CCN(C(=O)c4ccc([N+](=O)[O-])o4)CC3)sc2c1 yielded an inhibition of 2.32%. With O=C(CSc1nnc(-c2ccco2)o1)NCC(=O)c1ccccc1 the inhibition was -0.628%. COC[C@@H]1NS(=O)(=O)c2ccc(Br)cc2O[C@H]1c1ccccc1 showed an inhibition of 14.6%. COc1ccccc1N1CCN(CC(=O)Nc2ccnn2C2CCCC2)CC1 gave an inhibition of -9.67%. O=C(Nc1cc(F)ccc1F)c1ccc2c(=O)n3c(nc2c1)CCC3 showed an inhibition of -4.08%. Compound Cn1c(=O)c2c(ncn2CC(COCc2ccccc2Cl)OCc2ccccc2Cl)n(C)c1=O (stereo not drawn) has an inhibition of -6.9%. With COc1ccc(C(=O)N(C)CC(O)c2ccccc2)cc1OC1CCN(C(C)=O)CC1 (stereo not drawn) the inhibition was -1.73%. For CCC(=O)Nc1ccc(S(=O)(=O)Nc2c(NC)c3ccccc3oc2=O)cc1, the inhibition was 9.74%. Compound CCCCC(CC)C(=O)Nc1ccc(Cl)cn1 (stereo not drawn) has an inhibition of -11.4%. With O=C(C1CCN(S(=O)(=O)c2cnc[nH]2)CC1)N1CCN(Cc2ccc3c(c2)OCO3)CC1 the inhibition was 17.4%. Work on CCOc1ccc(N2C(=O)/C(=C/c3ccc(C)o3)N(C)C2=S)cc1 yielded an inhibition of -1.02%. For Cc1c(C2=CCN(S(=O)(=O)c3ccc(Cl)cc3)CC2)c2ccccc2n1C, the inhibition was 40.5% (active). Cc1c(C(=O)NCCN2C(=O)S/C(=C\c3cccs3)C2=O)cccc1[N+](=O)[O-] showed an inhibition of 9.81%. In the case of COC(=O)c1[nH]c2ccc(Br)cc2c1NC(=O)Oc1ccccc1, the inhibition is reported as 6.84%. O=C(NC(c1ccc(Cl)cc1)c1cnccn1)C1CCN(Cc2ccc(Cl)cc2)CC1 (stereo not drawn) gave an inhibition of -1.18%. COc1ccccc1N(C)S(=O)(=O)c1ccc(Cl)c(C(=O)Nc2ccncc2)c1 showed an inhibition of 23.4%. With Cc1cccc(-c2nc3c(c(SCC(=O)N4CCOCC4)n2)CCCC3)c1 the inhibition was 37.9% (active). For COc1ccc2nc(NC(=O)c3ccc(Br)s3)sc2c1, the inhibition was 38.2% (active). O=C(Nc1ccc2c(c1)CCC2)c1ccc(Br)s1 gave an inhibition of 9.29%. In the case of CC1(C(=O)NS(=O)(=O)c2ccccc2)CCN1C(=O)Cc1ccc(-c2ccccc2)cc1 (stereo not drawn), the inhibition is reported as 14.5%.

Source: PubChem BioAssay AID624304 (Sanford-Burnham Center for Chemical Genomics, 2012)
